Source: PubChem BioAssay (NCATS)
Inconclusive results are not listed. The source made the active and inactive calls. Unless noted, the call rests on the fitted dose curve; in most records, active means well fitted curve in the direction sought with a large enough effect; inconclusive means small, poorly fitted or top-dose-only effect, or another doubt; inactive means no such curve, though single readings can be large; an effect the other way counts as inactive or inconclusive.

What was measured:
[1] = Cell Viability - BJ (AID 421; calls by dose curve;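 further: potency means the concentration at half of the fitted maximal effect; cells exposed to compound for 40 hours at 37 °C before readout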); conditions: BJ fibroblast viability, qHTS
In short: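 Luminescent ATP signal (CellTiter-Glo, 20 min at room temperature) served as the read-out of viable BJ cells after 40 hours of compound treatment. Responses were scaled between DMSO and 100 uM tamoxifen, and AC50 values were obtained by Hill modeling.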

[2] = Cell Viability - Jurkat (AID 426;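 active means dose-dependent loss of cell ATP signal giving a full or clear fitted curve, ranked by lower potency value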;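 further: potency means the concentration at half of the fitted maximal effect; cells exposed to compound for 40 hours at 37 °C before ATP read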); conditions: qHTS
In short: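 Cells of the human T-cell leukemia line Jurkat (E6-1) are seeded at 5000 per well, treated with compound across a concentration range for 40 hours at 37 °C, then lysed with CellTiter-Glo; luminescence reports ATP.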

[3] = Cell Viability - Hek293 (AID 427;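 active means compounds whose dose-response curve shows a full or clear partial loss of cell viability, called from curve shape rather than a numeric limit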;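 further: potency means the concentration at half of the fitted maximal effect; cells exposed to compound for 40 hours at 37 °C before reading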); conditions: qHTS
In short: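 Luminescent ATP read-out (CellTiter-Glo, 20 min RT) after 40 hr compound exposure at 37 °C in complete medium. Signal normalized to DMSO (basal) and 100 uM tamoxifen (100% inhibition); concentration-response fitted with the standard Hill equation to give AC50.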

[4] = Cell Viability - HepG2 (AID 433; calls by dose curve;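 further: potency means the concentration at half of the fitted maximal effect; potency for ATP loss meaning cytotoxicity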); conditions: qHTS
In short: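 Cytotoxicity read as ATP loss (CellTiter-Glo luminescence) after 40 hr compound exposure of HepG2, 1500 cells/well, 37 °C. AC50 by Hill equation; 0% set by DMSO, 100% inhibition by 100 uM tamoxifen.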

[5] = Cell Viability - MRC5 (AID 434; calls by dose curve;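 further: potency means the concentration at half of the fitted maximal effect; potency reflects cytotoxicity seen as loss of intracellular ATP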); conditions: MRC5 lung fibroblast viability, qHTS
In short: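 ATP luminescence read-out (CellTiter-Glo, 20 min RT) after 40 hr, 37 °C compound exposure of 1500 MRC5 cells/well. Data normalized to DMSO (basal) and 100 uM tamoxifen (100% inhibition); AC50 from standard Hill equation.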

[6] = Cell Viability - N2a (AID 540); conditions: N2a mouse neuroblastoma cell viability; at 92.2 µM (top of the series);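 further: cells exposed to compound for 40 h at 37 °C; plate controls were DMSO alone for no effect and tamoxifen control for full effect; nearly all actives have a fitted effect of over 45% in size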
In short: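 Cytotoxicity was scored as loss of cellular ATP in N2a cells, a mouse neuroblastoma line. Compounds are applied in a qHTS concentration series for 40 hr at 37 °C.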

[7] = Cell Viability - H-4-II-E (AID 543); further: on the % scale 0 is the no-effect control and ±100 the full control effect; nearly all actives have a fitted effect of over 35% in size
In short: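 Cells seeded at 1500 per well and rested 5 hr; compounds added; 40 hr incubation at 37 °C; CellTiter-Glo added, 20 min at room temperature; luminescence read. Hill-equation fits gave AC50.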

[8] = Cell Viability - SH-SY5Y (AID 544);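 further: 0% = DMSO alone and -100% = 100 µM tamoxifen; nearly all actives have a fitted effect of over 55% in size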
In short: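 Cells were plated at 1500 per well and allowed 5 hr at 37 °C. Compounds were added across a concentration range and incubated 40 hr at 37 °C. CellTiter-Glo was added for 20 min at room temperature before luminescence reading.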

[9] = Cell Viability - Renal Proximal Tubule (AID 545);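 further: 0% = DMSO only and -100% = 100 µM tamoxifen; nearly all actives have a fitted effect of over 40% in size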
In short: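 Viability taken as intracellular ATP (CellTiter-Glo luminescence) after 40 hr, 37 °C compound treatment of primary proximal tubule cells from rat kidney, 1000 cells/well; Hill-equation fits of qHTS concentration-response data gave AC50.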

[10] = Cell Viability - Mesenchymal (AID 546);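 further: cells exposed to compound for 40 hours before reading; 0% = DMSO only and -100% = 100 µM tamoxifen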
In short: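 Human renal mesenchymal cells (glomerulus-derived), 1000 cells/well, 5 hr 37 °C pre-incubation; compound 40 hr, 37 °C; CellTiter-Glo, 20 min RT; luminescence; AC50 via Hill equation.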

[11] = Cellular Toxicity (caspase-3) HepG2 (AID 654);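 further: cells exposed to compound for 16 hours before reading; 0% = DMSO alone and 100% = caspase signal from 100 µM tamoxifen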
In short: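 Caspase 3/7 activation in HepG2 is measured as rising luminescence after a 16 hr treatment at 37 °C. Values are scaled between DMSO basal and 100 uM tamoxifen, and AC50 is fitted with the Hill equation.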

[12] = Cellular Toxicity (caspase-3) Jurkat (AID 655);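 further: cells exposed to compound for 16 h at 37 °C before reading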
In short: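 Luminescent Caspase-Glo 3/7 read-out (20 min, room temperature) after 16 h compound treatment at 37 C of 5000 Jurkat cells per well. AC50 derived by Hill-equation fitting, scaled between DMSO basal and 100 uM tamoxifen stimulation.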

[13] = Cellular Toxicity (caspase-3) HUV-EC-C (AID 656);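 further: 0% = DMSO basal and 100% = 100 µM tamoxifen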
In short: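 Luminescent Caspase-Glo 3/7 readout after 16 h, 37 °C compound exposure of HUV-EC-C endothelial cells, 1000 per well, complete medium. AC50 derived by Hill fitting, with DMSO as baseline and 100 uM tamoxifen as full activation.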

[14] = Cellular Toxicity (caspase-3) SHSY5Y (AID 657)
In short: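 Luminescent Caspase-Glo 3/7 read-out, 1 hr room temperature, follows 16 hours of compound treatment of SH-SY5Y cells at 37 °C. Normalization: DMSO basal, 10 uM staurosporine as 100%; AC50 values from Hill-equation concentration-response fits.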

[15] = Cellular Toxicity (caspase-3) BJ (AID 658);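 further: 0% = DMSO basal and 100% = 10 µM staurosporine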
In short: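 qHTS, BJ fibroblasts, 1000 cells/well; 5 hr preincubation, 16 hr compound, 37 °C; Caspase-Glo 3/7 reagent, 1 hr RT; luminescence. DMSO = 0%, 10 uM staurosporine = 100%. Hill-equation AC50.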

[16] = Cellular Toxicity (caspase-3) MRC-5 (AID 659);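 further: 0% = DMSO basal and 100% = 10 µM staurosporine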
In short: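 MRC-5 fibroblasts, 1500/well; 16 h cpd, 37 °C; Caspase-Glo 3/7, 1 h RT; lumi read. Norm: DMSO = 0%, 10 uM staurosporine = 100%. Hill-fit AC50 from qHTS conc-response.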

[17] = Cellular Toxicity (caspase-3) Mesangial (AID 660);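 further: combined caspase 3 and 7 activity read by Caspase-Glo luminescence; cells exposed to compound for 16 h before the caspase read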
In short: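 Seed cells derived from normal human renal glomeruli, incubate 5 h, add compounds across concentrations and incubate 16 h at 37 °C. Caspase 3/7 activation is then quantified by luciferase light, with AC50 derived by Hill modeling.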

[18] = Cellular Toxicity (caspase-3) SK-N-SH (AID 661);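 further: 0% = DMSO basal and 100% = 10 µM staurosporine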
In short: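 Cells were seeded and incubated 5 hr at 37 °C, dosed with compound over a concentration range for 16 hr, then given Caspase-Glo 3/7 reagent for 1 hr at room temperature before luminescence reading.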

[19] = Cellular Toxicity (caspase-3) H-4-II-E (AID 663);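 further: cells exposed to compound for 16 hr before readout; 0% = DMSO basal and 100% = 100 µM tamoxifen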
In short: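 H-4-II-E rat hepatoma, 1500 cells/well, 5 hr settle at 37 °C; compound 16 hr, 37 °C, complete medium; Caspase-Glo 3/7, 20 min RT; luminescence. DMSO = 0%, 100 uM tamoxifen = 100%; Hill-equation AC50.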

[20] = Cellular Toxicity (caspase-3) Hek293 (AID 664);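 further: cells exposed to compound for 16 h at 37 °C before readout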
In short: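 qHTS, HEK293 (human embryonic kidney), 16 h cpd exposure in complete medium. Caspase-3/7 activation = luminescence increase; normalized to DMSO/100 uM tamoxifen; Hill-fit AC50.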

[21] = Cellular Toxicity (caspase-3) N2a (AID 665);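 further: compound exposure lasted 16 h at 37 °C before readout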
In short: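 Caspase-3/7 activation, measured as increased luminescence from aminoluciferin release, is quantified in mouse N2a cells exposed to compounds for 16 h. Values are normalized to DMSO and 10 uM staurosporine, with AC50 derived by Hill modelling.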

[22] = Cellular Toxicity (caspase-3) NIH 3T3 (AID 666);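 further: caspase signal read after 16 h compound exposure; 0% = DMSO basal and 100% = 100 µM tamoxifen stimulation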
In short: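 Cells were plated at 1000 per well and incubated 5 hr at 37°C, then compound was added for 16 hr. Caspase-Glo 3/7 reagent followed for 20 min at room temperature before luminescence was read.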

[23] = Cellular Toxicity (caspase-3) Renal Proximal Tubule (AID 667);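 further: cells exposed to compound for 16 hours at 37 °C before detection; 0% = DMSO basal and 100% = 10 µM staurosporine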
In short: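 Caspase 3/7 activation measured by luminescent aminoluciferin release in primary rat proximal tubule cells after 16 hr compound exposure at 37 °C. AC50 from Hill-fitted concentration-response, scaled between DMSO and 10 uM staurosporine.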

[24] = molecular target: Cytochrome P450 3A4 (Homo sapiens) (UniProt P08684); experiment: qHTS Assay for Inhibitors and Substrates of Cytochrome P450 3A4 (AID 884); further: on the % scale 0 is the no-effect control and ±100 the full control effect; nearly all actives have a fitted effect of over 50% in size
In short: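 Luminescent readout of luciferin produced by CYP3A4 (20 nM) dealkylation of Luciferin-PPXE, 25 uM (its KM). NADPH-driven reaction ran 60 min at RT after 10 min compound preincubation; data scaled to 57 uM ketoconazole as 100% inhibition.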

[25] = Cell Viability - LYMP2-001 (AID 921);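 further: 0% = DMSO only and full inhibition = tetraoctylammonium bromide control wells; nearly all actives have a fitted effect of over 70% in size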
In short: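 Cellular ATP loss read by luciferase luminescence after 24 h compound exposure at 37 C in complete medium. LYMP2-001 lymphoblastoid cells, 2500/well; qHTS concentration-response data fitted with Hill equation for AC50.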

[26] = MultiTox-Fluor Cytotoxicity Assay - LYMP1-001 - Dead Cells (AID 946);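 further: 0% = DMSO and 100% = tetraoctylammonium bromide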
In short: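 AC50 from Hill fit of concentration-response; data normalized to DMSO (basal) and 15 uM tetraoctylammonium bromide (100%). LYMP1-001 lymphoblastoid cells, 2500/well, 16 hr compound at 37 C; dead-cell protease fluorescence, Ex/Em 485/520.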

[27] = MultiTox-Fluor Cytotoxicity Assay - LYMP1-001 - Live Cells (AID 947);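 further: 0% = DMSO only and full inhibition = tetraoctylammonium bromide control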
[28] = Cell Viability - LYMP1-002 - Assay at 16 hr (AID 948);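 further: 0% = DMSO alone and full effect = 92 µM tetraoctylammonium bromide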
In short: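 ATP luminescence (CellTiter-Glo) was measured after 16 hr compound exposure at 37 C of 2500 lymphoblastoid LYMP1-002 cells per well. Concentration-response curves were fitted with the Hill equation to give AC50.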

[29] = MultiTox-Fluor Cytotoxicity Assay - LYMP1-002 - Live Cells (AID 955); further: on the % scale 0 is the no-effect control and ±100 the full control effect
In short: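 Cells were seeded at 2500 per well and incubated 5 hr. Compounds were then added for 16 hr at 37 C, followed by MultiTox-Fluor reagent for 60 min at room temperature and fluorescence reading of viable-cell protease signal.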

[30] = MultiTox-Fluor Cytotoxicity Assay - LYMP1-002 - Dead Cells (AID 960);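 further: 0% = DMSO and 100% = tetraoctylammonium bromide; nearly all actives have a fitted effect of over 60% in size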
In short: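 Cells were plated, rested 5 hr, then treated with compound dilution series for 16 hr at 37 C. After adding substrate reagent and 60 min at room temperature, dead-cell protease fluorescence gave concentration-response curves fitted by the Hill equation.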

[31] = MultiTox-Fluor Cytotoxicity Assay - LYMP1-003 - Live Cells (AID 962);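 further: 0% = DMSO only and full loss = 92 µM tetraoctylammonium bromide; cytotoxic hits lower the live-cell protease signal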
In short: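 Acute cytotoxicity is scored as a drop in live-cell protease activity in human lymphoblastoid LYMP1-003 cells after 16 hr compound exposure at 37 C. AC50 values come from Hill-equation modelling of concentration-response data.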

[32] = Cell Viability - LYMP1-003 - Assay at 24 hr (AID 963);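 further: plate controls were DMSO only for no effect and tetraoctylammonium bromide positive control for full effect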
In short: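 Cytotoxicity is scored as a concentration-dependent fall in ATP-linked luciferase signal in human lymphoblastoid LYMP1-003 cells treated 24 hr at 37 C in complete culture medium.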

[33] = Cell Viability - LYMP1-003 - Assay at 40 hr (AID 964); further: on the % scale 0 is the no-effect control and ±100 the full control effect; nearly all actives have a fitted effect of over 60% in size
In short: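 Luminescent ATP signal (CellTiter-Glo) served as the viability read-out after 40 hr compound treatment of human lymphoblastoid LYMP1-003 cells at 37 C. Decreases in ATP were fitted with the Hill equation to give AC50.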

[34] = Cell Viability - LYMP2-003 (AID 965);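 further: cells exposed to compounds for 24 h before reading; 0% = DMSO only and full effect = 92 µM tetraoctylammonium bromide; nearly all actives have a fitted effect of over 50% in size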
In short: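 CellTiter-Glo luminescence quantified ATP loss after 24 h compound treatment of LYMP2-003 lymphoblastoid cells at 37 C. Titration series were fitted with the standard Hill equation to give AC50.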

[35] = Cell Viability - LYMP2-004 (AID 966);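 further: plate controls were DMSO only for no effect and tetraoctylammonium bromide control for full effect; nearly all actives have a fitted effect of over 65% in size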
In short: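 qHTS cytotoxicity: human lymphoblastoid line, 24 hr compound treatment, 37 C, complete medium. Viability read as cellular ATP via luciferase luminescence; tetraoctylammonium bromide served as positive control.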

[36] = Cell Viability - LYMP2-005 (AID 967);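 further: plate controls were DMSO only for no effect and 92 µM tetraoctylammonium bromide control for full effect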
In short: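 LYMP2-005 human lymphoblastoid cells (2500/well) were treated with compounds for 24 h at 37 C. Intracellular ATP was then measured by CellTiter-Glo luminescence after 30 min at room temperature. AC50 values came from Hill-equation fits of qHTS concentration-response data.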

[37] = Cell Viability - LYMP2-009 (AID 968);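 further: 0% = DMSO alone and the full-kill end = tetraoctylammonium bromide at 92 µM; nearly all actives have a fitted effect of over 55% in size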
[38] = Cell Viability - LYMP2-011 (AID 969)
In short: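 In this qHTS cytotoxicity format, compounds are tested across concentrations on human lymphoblastoid cells in complete medium for 24 hours at 37 C. Viability is taken as cellular ATP measured by luciferase luminescence.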

[39] = Cell Viability - LYMP2-013 (AID 970)
In short: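 Cytotoxicity is scored as a concentration-dependent drop in intracellular ATP in human lymphoblastoid cells after 24 hr compound exposure at 37 C. ATP is quantified by luciferase luminescence, and AC50 values come from Hill-equation modeling.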

[40] = Cell Viability - LYMP2-015 (AID 971)
In short: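 Cells are seeded at 2500 per well and incubated 5 hr at 37 C. Compounds are added across a concentration series for 24 hr at 37 C. CellTiter-Glo is added, and luminescence is read after 30 min at room temperature.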

[41] = Cell Viability - LYMP2-017 (AID 972)
In short: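 Cytotoxicity is scored as a concentration-dependent drop in cellular ATP in a human lymphoblastoid line after 24 hr treatment at 37 C. Values are AC50s from Hill-equation modelling.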

[42] = Cell Viability - LYMP2-021 (AID 974)
In short: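 Loss of cellular ATP, measured with a luciferase-based CellTiter-Glo readout, serves as the toxicity signal in human lymphoblastoid cells treated for 24 hours at 37 C. Potency is reported as AC50 from a standard Hill model.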

Chain of Cytochrome P450 3A4 (Homo sapiens) (P08684 whole entry, looked up): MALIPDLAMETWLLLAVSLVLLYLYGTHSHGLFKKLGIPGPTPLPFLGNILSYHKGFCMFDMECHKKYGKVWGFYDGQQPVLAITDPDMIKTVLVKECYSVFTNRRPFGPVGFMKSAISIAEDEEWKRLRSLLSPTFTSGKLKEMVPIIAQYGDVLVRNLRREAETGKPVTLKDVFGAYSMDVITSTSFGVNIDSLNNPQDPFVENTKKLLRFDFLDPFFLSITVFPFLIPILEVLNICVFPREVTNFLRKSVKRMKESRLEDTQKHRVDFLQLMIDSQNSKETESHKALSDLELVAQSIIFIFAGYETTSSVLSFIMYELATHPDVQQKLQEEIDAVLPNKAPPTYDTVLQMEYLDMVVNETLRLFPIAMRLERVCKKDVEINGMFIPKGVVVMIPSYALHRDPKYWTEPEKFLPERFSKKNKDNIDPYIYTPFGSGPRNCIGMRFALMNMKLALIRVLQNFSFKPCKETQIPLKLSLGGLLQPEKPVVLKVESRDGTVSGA

O=Cc1ccccc1
inactive: Potency [1] > 92 µM | Potency [2] > 92 µM | Potency [3] > 92 µM | Potency [4] > 92 µM | Potency [5] > 92 µM | activity change, negative = cytotoxicity [6] 6.11% | outcome [7] | outcome [8] | outcome [9] | outcome [10] | outcome [11] | outcome [12] | outcome [13] | outcome [14] | outcome [15] | outcome [16] | outcome [17] | outcome [18] | outcome [19] | outcome [20] | outcome [21] | outcome [22] | outcome [23] | Potency [24] | outcome [25] | Potency [26] | outcome [27] | outcome [28] | outcome [29] | Potency [30] | outcome [31] | outcome [32] | Potency [33] | outcome [34] | outcome [35] | outcome [36] | outcome [37] | outcome [38] | outcome [39] | outcome [40] | outcome [41] | outcome [42]
